Results: PubChem BioAssay (NCATS)
Values joined by “and” are separate entries in the source; they are usually repeats but may differ in a detail not shown here. Equal values may be shown once. Records with an inconclusive call do not appear. A number with no mark means an inactive call. Active and inactive are the calls of the source. Calls follow the shape of the dose curve; as a rule, active = well fitted inhibition curve with a large enough effect; inconclusive = small, poorly fitted or top-dose-only effect; inactive = flat fitted curve, though single readings scatter.

How the values were obtained:
Assay in all cases: Cytotoxic Profiling of Annotated Libraries Using Quantitative High-Throughput Screening (AID 1296008); also: nearly all actives have a fitted effect of over 60% in size
Conditions in all cases: Five cell lines viability, CellTiter-Glo ATP luminescence, 48-72 h; max response: hits give low values
[1] = tested on: CRL-7250
Procedure, shortened: (§1)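 Cytotoxicity was measured as CellTiter-Glo ATP luminescence, read after 10 min at room temperature. Compound treatment of the cells lasted 48 or 72 hr at 37 degrees Celsius in a qHTS format.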

[2] = tested on: HEK293
Procedure, shortened: as §1

[3] = tested on: HaCat
Procedure, shortened: as §1
% is scaled to controls: 0 for no effect and ±100 for the full control effect; potency is read from the fitted curve at half-maximal effect.

Nc1ncnc2c1c(-c1cccc(OCc3ccccc3)c1)cn2C1CC(CN2CCC2)C1 (stereo unspecified)
outcome [1]: inactive | Potency [2]: 26.4 µM (active) and 8.2 µM (active) | max response [3]: 4.36%

COc1cc(F)c(C(C)C)cc1-c1ccc(C(F)(F)F)cc1CN1C(=O)O[C@H](c2cc(C(F)(F)F)cc(C(F)(F)F)c2)[C@@H]1C
outcome [1]: inactive | max response [2]: 0.948% | max response [3]: 0.17%

CCNC(=O)[C@H]1O[C@@H](n2cnc3c(N)nc(NCCc4ccc(CCC(=O)O)cc4)nc32)[C@H](O)[C@H]1O
max response [1]: 4.93% | outcome [2]: inactive | max response [3]: -10.6%

CCC[C@@H](NC(=O)[C@@H]1[C@H]2CCC[C@@H]2CN1C(=O)[C@@H](NC(=O)[C@@H](NC(=O)c1cnccn1)C1CCCCC1)C(C)(C)C)C(=O)C(=O)NC1CC1
outcome [1]: inactive | max response [2]: -0.244% | outcome [3]: inactive

CC=C(C(=CC)c1ccc(O)cc1)c1ccc(O)cc1
max response [1]: -2.03% | max response [2]: -14% | outcome [3]: inactive

C=CC[N+]1([C@H]2C[C@H]3[C@@H]4CC[C@H]5C[C@H](O)[C@@H](N6CCOCC6)C[C@]5(C)[C@@H]4CC[C@]3(C)[C@H]2OC(C)=O)CCCC1
outcome [1]: inactive | max response [2]: -1.88% | outcome [3]: inactive

CN(CC=CC#CC(C)(C)C)Cc1cccc2ccccc12
max response [1]: 1.65% | outcome [2]: inactive | outcome [3]: inactive

O=S(=O)(O)c1ccc2cc(N=Nc3cc(S(=O)(=O)O)c4cccnc4c3O)ccc2c1
max response [1]: -1.21% | max response [2]: -8.8% and -0.547% | max response [3]: -5.73% and 2.13%

O=C(Nc1ccccc1)Nc1ccc(-c2ccc(C(=O)[C@H]3CCC[C@H]3C(=O)O)cc2)cc1
outcome [1]: inactive | max response [2]: -0.566% | outcome [3]: inactive

CCCCOCCOc1nc(-c2ccc(C(=O)O)c(F)c2)sc1C
max response [1]: -34.6% | max response [2]: -11.4% | max response [3]: -22%

CC(NCCc1ccc(O)cc1)C(O)c1ccc(O)cc1 (stereo unspecified)
max response [1]: -0.502% | max response [2]: 3.14% | max response [3]: -0.381%

CCNC(=O)Nc1ccc(Oc2ncnc(N)c2C=NOC)cc1Cl
outcome [1]: inactive | max response [2]: -3.24% | outcome [3]: inactive

COc1cc(Cl)cn2c(-c3cccc(NC4CNC4)n3)cnc12
max response [1]: -2.6% | max response [2]: -13.3% | max response [3]: -3.22%

CC(C)(CO)[C@@H](O)C(=O)NCCC(=O)O
max response [1]: 0.71% | outcome [2]: inactive | outcome [3]: inactive

NC(=O)c1ccc(N(C(N)=O)c2c(F)cccc2F)nc1-c1ccc(F)cc1F
max response [1]: -5.46% and 0.374% | max response [2]: -4.84% and -3.96% | max response [3]: -19.1% and -25.7%

CSc1cccc(Nc2ncc3cc(-c4c(Cl)cccc4Cl)c(=O)n(C)c3n2)c1
Potency [1]: 235 nM (active) | Potency [2]: 13.2 µM (active) | max response [3]: -17.3%

O=c1cc(-c2ccc(O)c(O)c2)oc2cc(O)cc(O)c12
max response [1]: 4.28% | outcome [2]: inactive | outcome [3]: inactive

Cc1cccc(Nc2nc(N[C@@H]3CCCC[C@H]3N)ncc2C(N)=O)c1
outcome [1]: inactive | Potency [2]: 14.8 µM (active) | max response [3]: -5.8%

CCC(C)SSc1ncc[nH]1 (stereo unspecified)
max response [1]: -3.49% | Potency [2]: 13.2 µM (active) | outcome [3]: inactive

COc1ccc(CCN(C)CCCOc2ccc(S(=O)(=O)c3[nH]c4ccccc4c3C(C)C)cc2)cc1OC
outcome [1]: inactive | max response [2]: -1.95% | max response [3]: -8.82%

OC[C@H]1O[C@@H](OCCc2ccc(O)cc2)[C@H](O)[C@@H](O)[C@H]1O
max response [1]: -2.13% | max response [2]: 0.731% | max response [3]: -11.4%

Cc1cnc(CNC(=O)c2c(=O)c3ccc(N4CCCN(C)CC4)nc3n3c2sc2ccccc23)cn1
max response [1]: -36.5% and -21.3% | Potency [2]: 0.0512 µM (active) | max response [3]: -24.1%

Cn1cc(-c2ccc3nnc(Sc4ccc5ncccc5c4)n3n2)cn1
max response [1]: -0.0054% | outcome [2]: inactive | max response [3]: 1.95%

Fc1ccc(CNc2ncnc3ccc(F)cc23)cc1
Potency [1]: 4.69 µM (active) and 4.61 µM (active) | Potency [2]: 6.51 µM (active) | max response [3]: -29%

CCOC(=O)N1c2ccc(C(F)(F)F)cc2[C@@H](N(Cc2cc(C(F)(F)F)cc(C(F)(F)F)c2)C(=O)OC)C[C@H]1CC
Potency [1]: 14800 nM (active) | max response [2]: -0.609% | max response [3]: 3.49%

O=C1NC(=O)C(=Cc2ccc(-c3ccc(F)cc3O)o2)S1
max response [1]: -7.89% | max response [2]: -12.7% | max response [3]: -35.3%

O=C(c1ccc(C(=O)N2CCC(N3CCCC3)CC2)c(Nc2ccccc2)c1)N1CCC(N2CCCC2)CC1
max response [1]: -2.66% and 0.948% | max response [2]: -1.83% and -8.97% | outcome [3]: inactive

CCOc1ccccc1N=Nc1c(C)[nH]n(-c2nc(-c3ccccc3)cs2)c1=O
max response [1]: -16.1% | max response [2]: -20.4% | max response [3]: -4.82%

COc1cc(C=CC(=O)O)ccc1O
max response [1]: 1.23% | max response [2]: -0.866% | max response [3]: -11.1%

CC[C@H](C=C[C@@H](C)[C@H]1CC[C@H]2[C@@H]3CC=C4C[C@@H](O)CC[C@]4(C)[C@@H]3CC[C@]12C)C(C)C
max response [1]: -16.3% | max response [2]: 3.5% | max response [3]: -3.88%

COc1cc2ncn(-c3cc(OCc4ccccc4S(C)(=O)=O)c(C#N)s3)c2cc1OC
max response [1]: 0.002% | max response [2]: -13.3% | outcome [3]: inactive

Nc1nc(Cl)nc2c1ncn2[C@@H]1O[C@H](CO)[C@@H](O)[C@H]1F
Potency [1]: 1660 nM (active) | Potency [2]: 0.469 µM (active) | Potency [3]: 74.3 nM (active)

CCNC(=O)c1noc(-c2cc(C(C)C)c(O)cc2O)c1-c1ccc(CN2CCOCC2)cc1
Potency [1]: 83.3 nM (active) | Potency [2]: 46.9 nM (active) and 9.2 nM (active) | Potency [3]: 469 nM (active) and 41.1 nM (active)

C[C@@H](N)c1ccc(C(=O)Nc2ccnc3[nH]ccc23)cc1
max response [1]: -24.2% | Potency [2]: 23.1 µM (active) | Potency [3]: 18400 nM (active)

COc1cccc(OC)c1-c1cc(C(=O)NC2(C(=O)O)C3CC4CC(C3)CC2C4)nn1-c1ccnc2cc(Cl)ccc12 (stereo unspecified)
max response [1]: -4.21% | max response [2]: -21.7% | max response [3]: -12%

Nc1ncnc2c1ncn2[C@@H]1O[C@H](CO)[C@@H](O)[C@@H]1O
outcome [1]: inactive | max response [2]: -0.764% | outcome [3]: inactive

CCC=CC[C@H]1C(=O)CC[C@@H]1CC(=O)OC
max response [1]: -0.832% | max response [2]: 3.57% | outcome [3]: inactive

COc1ccc(-c2cc3nccn3c(Nc3ncccc3C(N)=O)n2)cc1OC
Potency [1]: 2090 nM (active) | Potency [2]: 1.48 µM (active) and 5.8 µM (active) | max response [3]: -23.8%

CCOC(=O)[C@H](CCc1ccccc1)N[C@@H](C)C(=O)N1CCCC1C(=O)O (stereo partly specified)
max response [1]: 3.69% | outcome [2]: inactive | outcome [3]: inactive

CC[C@]1(O)C[C@H]2CN(CCC3=c4ccccc4=N[C]3[C@@](C(=O)OC)(c3cc4c(cc3OC)N(C)[C@H]3[C@@](O)(C(N)=O)[C@H](O)[C@]5(CC)C=CCN6CC[C@]43[C@@H]65)C2)C1
Potency [1]: 93.5 nM (active) | Potency [2]: 0.0166 µM (active) | max response [3]: -10.4%

CCC(=O)N1CCN(c2ccc(-n3c(=O)ccc4cnc5ccc(-c6cnc7ccccc7c6)cc5c43)cc2C(F)(F)F)CC1
Potency [1]: 84.1 nM (active) | Potency [2]: 14.8 nM (active) and 53.1 nM (active) | Potency [3]: 1.05 µM (active) and 668 nM (active)

Nc1[nH]nc2nnc(-c3c(-c4ccccc4)nn4ccccc34)cc12
outcome [1]: inactive | max response [2]: 2.02% and -4.98% | outcome [3]: inactive

COc1ccc(CCC(=O)Nc2nc3ccc(Cl)cc3s2)cc1OC
max response [1]: 1.51% and -1.65% | max response [2]: -26% | max response [3]: -6.83% | outcome [3]: inactive

CCc1cccc(CC)c1NC(=O)N1Cc2[nH]nc(NC(=O)c3ccc(N4CCN(C)CC4)cc3)c2C1
Potency [1]: 16.6 µM (active) and 10.3 µM (active) | Potency [2]: 8.2 µM (active) | Potency [3]: 26.4 µM (active) and 18.4 µM (active)

NC(N)=Nc1nc(CSCCC(N)=NS(N)(=O)=O)cs1
max response [1]: -0.357% | max response [2]: -1.73% | outcome [3]: inactive
